High-throughput results: PubChem, National Center for Advancing Translational Sciences (NCATS)
This is a sample that favours compounds with a hit; in the whole collection about 3.3% have one here.
PNC inhibitor: perinucleolar compartment assembly inhibition | PC3M PTB-GFP, PNC prevalence imaging, 16 h; hits give low values | activity change (PNC), negative = inhibition, % at 10 µM | 140,000 tested, 3.1% active;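 active means readout at or below -70, meaning at least 70% loss of cells showing the perinucleolar compartment, a nuclear body marking cancer cells; inconclusive means readout between -30 and a set limit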;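 further: plate controls were DMSO wells for no effect and camptothecin positive control wells for full effect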
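Read-out is percentage of cells bearing a perinucleolar compartment, from automated 20x imaging of fixed, Hoechst-stained PC3M PTB-GFP cells. Cells were seeded 4 h, then exposed 16 h to compound (23 nl of library stock) in duplicate plates.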
HTT ATP protect: protects HTT-Q103 PC12 cells, measured by ATP | Potency, µM (series often up to 56.4 µM), for the others: cytoprotection (ATP increase), actives largely listed as activators | PC12 HTT-Q103 induced, cytoprotection, ATP luminescence, 40 h | 230,000 tested, 0.14% active; further: potency means the concentration at half of the fitted maximal effect; % of control where 0% means no effect; nearly all actives have a fitted effect of over 45% in size
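Readout: ATPlite luminescence (ATP level). Model: stable PC12, inducible Htt exon1 Q103-GFP. Inducer: tebufenozide, 100 nM final. Compounds: dose series. No G418 in medium.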
IMPase inh: membrane-permeable compound that blocks inositol monophosphatase; P97697; CHO-M1 cells, IP1 accumulation, HTRF TR-FRET ratio; inhibition (IP1 accumulation), % at 46.1 µM; 120,000 tested, under 10 active; active means well fitted curve in the direction sought with a large enough effect in the signal ratio, not every such curve was filed as active; inconclusive means small, poorly fitted or top-dose-only effect, or a change in a side signal; inactive means no such curve, though single readings can be large or run the other way; the % refers to the signal ratio;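 further: cells stimulated with carbachol in lithium chloride buffer; plate controls were DMSO basal wells for no effect and reference inhibitor wells for full effect; higher means more IMPase inhibition seen as more IP1 and lower FRET ratio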
Target sequence (P97697 whole entry, looked up): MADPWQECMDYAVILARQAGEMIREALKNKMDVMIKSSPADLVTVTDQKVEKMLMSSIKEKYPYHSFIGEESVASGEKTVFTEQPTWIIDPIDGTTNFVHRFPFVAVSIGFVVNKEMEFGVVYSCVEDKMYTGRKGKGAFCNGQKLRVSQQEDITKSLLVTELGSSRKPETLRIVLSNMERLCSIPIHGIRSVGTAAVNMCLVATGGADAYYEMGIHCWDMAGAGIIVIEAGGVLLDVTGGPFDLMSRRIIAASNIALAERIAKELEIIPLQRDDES
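In this qHTS, compounds (final up to 46 uM) act on CHO-M1 cells that are then activated through the M1 receptor with carbachol, in pH 7.4 buffer containing 50 mM LiCl, for 30 min. IP1 accumulation is quantified by the IP-One immunoassay.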
HttQ103 aggreg: reduces HttQ103-GFP aggregates in PC12 cells | AID 1688 | 220,000 tested, 1.1% active | PC12 HttQ103-GFP aggregates, Acumen cytometry, 40 h | Potency, µM (top dose mostly 46.1 µM), for the others: top-dose activity change, negative = inhibition, actives largely listed as inhibitors; further: potency means the concentration at half of the fitted maximal effect; on the % scale 0 is the no-effect control and ±100 the full control effect; nearly all actives have a fitted effect of over 60% in size
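Steps: seed 1500 PC12 HTTQ103-GFP cells/well; add tebufenozide, 100 nM final; add compound titration; add ATPLite reagent; quantify GFP aggregates by laser scanning cytometry.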
12-hLO inh: blocks human 12-lipoxygenase activity; purified 12-hLO, xylenol orange hydroperoxide absorbance; AID 1452; P18054; Potency, µM (highest dose often 57.1 µM), for the others: at the highest dose activity change, negative = inhibition, usual class: inhibitors; 150,000 tested, 0.12% active; further: potency means the concentration at half of the fitted maximal effect; on the % scale 0 is the no-effect control and ±100 the full control effect; nearly all actives have a fitted effect of over 55% in size
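Hydroperoxide formation by human 12-lipoxygenase from 40 uM arachidonic acid was followed colorimetrically via ferric-xylenol orange complex, using the 573/405 nm absorbance ratio. Enzyme concentration was 150 nM, with 30 min reaction at room temperature.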
NPSR antagonist: neuropeptide S receptor (human) antagonism, cAMP. 220,000 tested, 1% active. Potency, µM (top dose mostly 38.3 µM), inactives show top-dose activity change, negative = inhibition, hits mostly inhibitors. Q6W5P4. CHO-NPSR cells, cAMP TR-FRET, antagonist mode; further: potency means the concentration at half of the fitted maximal effect; on the % scale 0 is the no-effect control and ±100 the full control effect; nearly all actives have a fitted effect of over 50% in size
Target sequence (Q6W5P4 whole entry, looked up): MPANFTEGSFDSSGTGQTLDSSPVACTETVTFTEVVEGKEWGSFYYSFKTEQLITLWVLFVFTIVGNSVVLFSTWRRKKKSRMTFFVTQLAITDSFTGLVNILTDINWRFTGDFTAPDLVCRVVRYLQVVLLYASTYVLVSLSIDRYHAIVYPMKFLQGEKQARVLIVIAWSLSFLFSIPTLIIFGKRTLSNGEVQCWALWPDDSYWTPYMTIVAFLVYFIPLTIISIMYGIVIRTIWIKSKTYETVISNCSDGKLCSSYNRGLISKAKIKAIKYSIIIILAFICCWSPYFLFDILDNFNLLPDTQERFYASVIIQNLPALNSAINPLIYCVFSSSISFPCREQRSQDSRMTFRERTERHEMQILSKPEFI
* hit, by the source's call; u = inconclusive; x = no result shown; [ ] = dose if it differs, or a comment. Unless noted, the call rests on the fitted dose curve; in most records, active means well fitted curve in the direction sought with a large enough effect; inconclusive means small, poorly fitted or top-dose-only effect, or another doubt; inactive means no such curve, though single readings can be large; an effect the other way counts as inactive or inconclusive.

SMILES | PNC inhibitor | HTT ATP protect | IMPase inh | HttQ103 aggreg | 12-hLO inh | NPSR antagonist
CCN(CC)CC(=O)n1c2c(c3ccccc31)CCCC2 | -100* | -3% | 2 | -8% | -7% | -21%[46.1 µM]
CCCCCNC1=CC(=O)CC(c2ccccc2)C1 (stereo not drawn) | -84* | -72% | -5 | -21% | 2% | -11%[46.1 µM]
Cc1ccccc1-c1cnn(-c2cccc([N+](=O)[O-])c2)c1N | x | -32% | x | 2% | x | 0%
O=C(CSc1cccc[n+]1[O-])Nc1cc(S(=O)(=O)N2CCOCC2)ccc1Cl | -88* | 1%[10 µM] | x | -16% | -1% | 13%
CCC(CO)[n+]1c(C)cc(/C=C2\Sc3ccccc3N2Cc2ccccc2)cc1C (stereo not drawn) | u | -66%[10 µM] | 7 | 20µM* | -1% | -47%
O=C(NCCN1CCOCC1)c1ccc(=O)oc1 | -127* | -6% | -8 | 10% | -12% | 0%[46.1 µM]
COc1cc(/C=C2/C(=O)c3cccc([N+](=O)[O-])c3C2=O)c(Br)cc1O | 1 | x | x | -3% | -27% | 10µM*
O=C1C(=C(c2ccccc2)c2ccccc2)Nc2ccccc21 | u | -18% | 3 | -3% | -6% | 13µM*
COC(=O)/C=C1\S/C(=N/NC(=O)c2ccccc2)NC1=O | -18 | 11% | 4 | 0% | -19% | -3%[46.1 µM]
C=CCNC(=O)c1ccccc1NC(=O)c1ccccc1C | -100* | -5%[10 µM] | -14 | -13% | -2% | 0%[46.1 µM]
CCOC(=O)c1sc2nc(CN3CCCCC3)nc(Cl)c2c1C | x | 19%[10 µM] | x | 17% | x | -1%
CN(Cc1ccccc1)Cc1nc2c(c(=O)n(C)c(=O)n2C)n1CCc1ccccc1 | x | -7%[0.074 µM] | x | x | x | x
CCc1c(C(=O)Nc2ccc(OC)cc2)[nH]c(C)c1C(C)=O | 28 | -23% | -14 | -6% | -2% | -8%[46.1 µM]
COc1ccc(C2C(C(=O)NCc3ccccn3)c3ccccc3C(=O)N2C)cc1OC (stereo not drawn) | -88* | -2% | -2 | 9% | -4% | -27%[46.1 µM]
Cc1nc(NC(=O)c2cccnc2)ccc1Br | u | -23%[0.074 µM] | u | -1% | -2% | 3%[46.1 µM]
Oc1cccc(C(Nc2ccccn2)c2ccc3cccnc3c2O)c1Cl (stereo not drawn) | x | x | 8 | x | x | x
CC1(C)C/C(=N\NC(=S)Nc2ccccc2F)c2cc(O)ccc2O1 | x | -10%[10 µM] | x | -7% | x | -34%
CCCCCCCCCCCCOCCOCCOCCOCCO | x | -10% | x | x | 2%[0.00818 µM] | x
CCCCCCc1nc2ccccc2c(=O)n1NC(=O)c1c(O)c2c(n(CC(C)C)c1=O)CCCC2 | u | -58% | 1 | 13% | -5% | -22%[46.1 µM]
Cc1csc2nc(CNC(=O)c3cccc(C(F)(F)F)c3)cn12 | 21 | -14% | 0 | 6% | 1% | -11%[46.1 µM]
CC(C)N1CC=C2C(C#N)=C(N)C(C#N)(C#N)C(c3ccccc3)C2C1 (stereo not drawn) | -107* | -22% | -1 | 4% | -19% | -6%[46.1 µM]
C=C(C)Cn1c(SCC(=O)Nc2cccc(Cl)c2)nc2sc3c(c2c1=O)CCCC3 | x | x | -18 | x | x | x
CCc1nc(Nc2ccc(OC)c(OC)c2)c2nnn(Cc3ccccc3Cl)c2n1 | -119* | 16%[10 µM] | -1 | -26% | -8% | -45%
COC(=O)c1ccc(COn2nnc3ccccc32)cc1 | x | -26% | x | 10% | x | -3%
Cc1cccc(N(CC(=O)NC(C)c2ccccc2)S(=O)(=O)c2ccccc2)c1C (stereo not drawn) | x | x | -1 | x | x | x
SMILES | PNC inhibitor | HTT ATP protect | IMPase inh | HttQ103 aggreg | 12-hLO inh | NPSR antagonist
CC(C)(C)c1ccc(S(=O)(=O)/C=C/C#N)cc1 | x | x | x | x | x | 20µM*
CC(=O)N1CCN(CCN=CC2=C(O)CC(c3ccco3)CC2=O)CC1 (stereo not drawn) | u | 7% | 3 | 7% | 1% | u
CC(CCC(=O)O)(c1cc(Br)c(O)c(Br)c1)c1cc(Br)c(O)c(Br)c1 | x | -13%[10 µM] | x | x | -2%[11.4 µM] | x
COc1ccc(OC)c(NC(=O)Cn2c(=O)n(CC3CCCO3)c(=O)c3cc(OC)c(OC)cc32)c1 (stereo not drawn) | x | x | 7 | x | x | x
C=CCOC(=O)C1=C(C)NC(SCC)=C(C#N)C1c1ccc(Cl)cc1 (stereo not drawn) | 46 | -55% | 3 | u | -23% | 10µM*
Cc1ccc2[nH]c3nc(CCCn4ccnc4-c4ccccc4)nnc3c2c1 | x | 1µM* | x | x | x | x
Cc1ccccc1OCc1nc(-c2ccc(NC(=O)c3cccs3)cc2)no1 | 29 | -6%[10 µM] | x | 1% | 1% | -10%
O=C(c1ccccc1)N1CCCc2ccccc21 | 18 | 6%[10 µM] | 1 | 11% | 2% | -3%[46.1 µM]
CN(CC(=O)NCc1ccccc1)S(=O)(=O)c1cnc[nH]1 | 38 | x | 1 | 0.63µM* | 12% | -5%[46.1 µM]
CCCn1nc(NC(=O)c2cccs2)c2cc3cc(OC)ccc3nc21 | -90* | -68% | -3 | 28% | -4% | -6%[46.1 µM]
CCCCC/C=C\CC1OC1C/C=C\C/C=C\CCCC(=O)O (stereo not drawn) | x | 9% | x | x | 7% | x
O=C(O)CCN1C(=O)/C(=C/c2cn(-c3ccccc3)nc2-c2cccs2)SC1=S | x | 23%[10 µM] | x | -2%[9.22 µM] | x | 14%
Cc1c(-c2cccs2)[n+](=O)c2c(n1[O-])CCCC2 | -100* | 7%[10 µM] | 5 | -5% | 0% | -1%[46.1 µM]
CCOC(=O)C1=C(C)OC(N)=C(C#N)C1c1ccc(C)s1 (stereo not drawn) | x | -17% | x | -3% | x | 5%
COC(=O)C1CCN(C(=O)/C=C/c2ccccc2)CC1 | -114* | x | x | -5% | -2% | 8%
FC(F)(F)c1ccc(Cl)c(NC(=S)NC2CC2)c1 | 8 | 14%[1.9 µM] | -1 | -11% | 2% | 18%
CCN(CC)P(=O)(Nc1ccc(C)cc1Br)c1ccc(N(C)C)cc1NC(=O)c1ccco1 (stereo not drawn) | x | 25% | x | 35µM* | x | 10µM*
COC(=O)N1CCC2(CCN(C(=O)Nc3cccc(F)c3)CC2)CC1 | x | 3% | x | x | -1% | x
CCN1C(=O)/C(=C\C=C2/C=CC=CN2CC)SC1=S | u | x | x | 30% | -19% | -56%
NC(=O)c1sc2nc3c(c(-c4cccs4)c2c1N)CCCC3 | 20 | 16µM* | x | x | -1% | -23%
Cn1c(CCCOc2ccc(Cl)cc2Cl)nnc1SCC(=O)Nc1cccc(F)c1 | u | 0%[10 µM] | 1 | 3% | 0% | -15%
CCn1c(O)c(N=NC(=O)CNC(=O)c2ccco2)c2ccccc21 | 19 | -17%[1.9 µM] | -4 | 9% | 6% | -25%
Cc1cc(Nc2cccc(C(F)(F)F)c2)n2nc(C)nc2n1 | u | 12% | -4 | -13% | 1% | -9%[46.1 µM]
COc1ccc(-n2c(-c3cccc(C)c3[N+](=O)[O-])n[nH]c2=S)cc1 | -109* | -9% | 8 | 6% | -2% | -5%[46.1 µM]
CCOC(=O)C(C(=O)OCC)c1cc(Br)c2noc3c2c1C(=O)c1ccccc1-3 | -83* | -87% | 7 | u | 0% | 4µM*
COc1ccc(N=c2scc(-c3ccc(S(=O)(=O)N4CCOCC4)cc3)n2CCCO)cc1 | -100* | 11%[10 µM] | 7 | 13µM* | 0% | -13%[46.1 µM]
